Luciferase inh: inhibitors of firefly luciferase. P08659. purified firefly luciferase, luminescence, 8 min. Potency, µM (doses to about 57.1 µM), without a hit: at the highest dose activity change, negative = inhibition, usual class: inhibitors. actives 2.2% (n = 72,000). AID 411; also: nearly all actives have a fitted effect of over 40% in size
Target sequence (P08659 whole entry, looked up): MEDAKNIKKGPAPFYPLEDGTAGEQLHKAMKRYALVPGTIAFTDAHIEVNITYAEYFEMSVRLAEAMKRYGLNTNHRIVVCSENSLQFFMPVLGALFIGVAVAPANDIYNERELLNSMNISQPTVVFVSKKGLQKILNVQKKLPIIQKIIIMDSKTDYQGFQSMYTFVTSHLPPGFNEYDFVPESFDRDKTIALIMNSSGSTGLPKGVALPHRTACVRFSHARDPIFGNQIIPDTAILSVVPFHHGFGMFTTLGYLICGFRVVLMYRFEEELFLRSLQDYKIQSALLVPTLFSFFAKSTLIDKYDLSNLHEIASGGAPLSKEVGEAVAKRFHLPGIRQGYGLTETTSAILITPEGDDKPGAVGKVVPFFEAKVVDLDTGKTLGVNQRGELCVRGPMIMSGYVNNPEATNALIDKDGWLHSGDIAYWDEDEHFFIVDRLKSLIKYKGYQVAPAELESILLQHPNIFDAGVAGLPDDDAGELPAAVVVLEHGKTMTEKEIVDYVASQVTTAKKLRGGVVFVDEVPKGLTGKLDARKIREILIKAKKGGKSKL
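Substrate buffer containing 10 uM ATP (pH 7.2 imidazole, Mg2+, KCl, detergent, BSA) is dispensed, compound pinned in, then luciferase/luciferin detector mix added. After 8 min at ambient temperature, light output is measured.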
p53ts 32C tox: kills p53ts cells at the permissive temperature; H1299-p53A138V at 32C, ATP luminescence viability, 24 h; Potency, µM (doses to about 46.1 µM), for the others: at the top dose activity change, negative = cytotoxicity, actives largely listed as cytotoxic; actives 0.93% (n = 130,000);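 also: 0% = DMSO and -100% = full killing by reference compound; nearly all actives have a fitted effect of over 55% in size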
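ATP-content luminescence (ATPlite) read-out after 24 h compound exposure at 32C in H1299-p53A138V cells (600/well). Tested up to 46 uM. Normalized to DMSO (0%) and 100 uM tamoxifen (100% killing); Hill-fit AC50.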
p53ts 39C kill: p53ts cell cytotoxicity, nonpermissive temperature | H1299-p53A138V viability at 39C, ATP luminescence, 24 h | actives 1.5% (n = 130,000) | Potency, µM (highest dose often 46.1 µM), inactives show top-dose activity change, negative = cell killing, hits mostly cytotoxic; also: nearly all actives have a fitted effect of over 55% in size
Numbers without * were called inactive; ? = inconclusive; / = no result given; [ ] = dose if it differs, or a comment. Only some compounds are listed: those with a hit (about 2.5% of all), similar ones and a draw of the others. Calls follow the shape of the dose curve; as a rule, active = well fitted curve in the direction sought with a large enough effect; inconclusive = small, poorly fitted or top-dose-only effect, or another doubt; inactive = no such curve, though single readings can be large; an effect the other way counts as inactive or inconclusive. Unless noted, % is scaled to controls: 0 for no effect and ±100 for the full control effect; potency is read from the fitted curve at half-maximal effect.

SMILES	Luciferase inh	p53ts 32C tox	p53ts 39C kill
Cc1cc(N)c2ccccc2[n+]1CCCCCCCCCCCCCC[n+]1c(C)cc(N)c2ccccc21	-1%	?	13µM*
CCS(=O)(=O)c1ncc(N(Cc2ccco2)Cc2ccccc2F)c(C(=O)Nc2cccc(Cl)c2)n1	/	10%	4%
CN=c1scc(C)n1/N=C/c1ccc2c(c1)OCO2	4µM*	5µM*	5µM*
CCN(CC)S(=O)(=O)c1cc(C(=O)Nc2ccccc2C(=O)O)ccc1OC	20µM*	13µM*	?
Cc1ccc(OCC(O)Cn2c(=N)n(CCN3CCOCC3)c3ccccc32)cc1 (stereo not drawn)	6%	-8%	-15%
O=C(c1ccccc1)c1ccc(OCC(O)CNC2CCCc3ccccc32)cc1 (stereo not drawn)	/	/	-17%
COc1ccc(C(c2sc3ncnn3c2O)N2CC(C)OC(C)C2)cc1OC (stereo not drawn)	13µM*	-14%	-5%
CC(=O)Nc1ccc2nc(-c3ccccn3)[nH]c2c1	13µM*	4µM*	6.3µM*
NC(=O)C[C@@H](N)c1nn[nH]n1	0%[11.4 µM]	-11%[9.22 µM]	1%[9.22 µM]
CSC(N)=NCCC[C@@H](N)C(=O)O	-1%	1%	5%
Cc1c(N=Cc2nc3ccccc3[nH]2)c(=O)n(-c2ccccc2)n1C	16µM*	-3%	-16%
Cc1ccc2oc(-c3ccco3)nc2c1	25µM*	-10%	-5%
Cc1c(C(=O)Nc2nc3ccccc3[nH]2)cccc1[N+](=O)[O-]	/	/	-12%
Cc1ccc(-c2cn3nc(N4CCC(C(=O)Nc5ccccc5C)CC4)sc3n2)cc1	/	2%	/
CC1(C)O[C@@H]2O[C@H]([C@@H]3COC(C)(C)O3)[C@H](N)[C@H]2O1	2%[11.4 µM]	4%[9.22 µM]	0%[9.22 µM]
Cc1cccc(C)c1NC(=O)c1cc2sccc2n1Cc1ccc(F)cc1	/	-17%	13µM*
CC(=O)N[C@H](Cc1ccc(O)cc1)C(=O)O	1%[11.4 µM]	1%[9.22 µM]	5%[9.22 µM]
CC(C)Cn1c(-c2cccc(Br)c2)nc2ccccc21	/	-5%	-26%
CCOC(=O)c1c(NC(=O)c2cc(CC)on2)sc(C)c1C	/	3%	4%
O=C(C1CCCN(S(=O)(=O)c2ccc(Br)s2)C1)N1CCN(c2ccc(F)cc2)CC1 (stereo not drawn)	/	9%	-23%
Cc1c(/C=N\NC(=O)C2COc3ccccc3O2)c2ccccc2n1C (stereo not drawn)	/	/	-10%
C=CCN1CCc2c(cc(O)c(O)c2Cl)[C@H](c2ccccc2)C1	2%	-18%	-13%
Cc1cccc(-n2ncc3c(Nc4c(C)cc(C)cc4C)ncnc32)c1	/	11%	-2%
Nc1ccccc1C(=O)Nc1cccc(C(=O)O)c1	25µM*	-25%	-18%
CS(=O)(=O)c1nc(-c2ccccc2)cc(C(F)(F)F)n1	-3%	6.3µM*	?
SMILES	Luciferase inh	p53ts 32C tox	p53ts 39C kill
CCOc1ccccc1NC(=O)c1ccc2c(Cl)c3c(nc2c1)CCCC3	/	-12%	-21%
Cn1cc(C(=O)N/N=C/c2cccs2)c2ccccc21	/	-15%	-7%
Cc1cccc(OCC(=O)Nc2cccc(O)c2)c1	-11%	-29%	-25%
O=S(=O)(c1ccccc1)c1nc(-c2ccc(F)cc2)oc1N1CCCCCC1	/	5%	12%
c1ccc(-c2ccc(-c3ccccn3)nn2)nc1	13µM*	13µM*	10µM*
O=C(O)c1cccc(NC(=O)c2cccc(S(=O)(=O)N3CCCCC3)c2)c1	-11%	-30%	-1%
COc1ccccc1CNc1cc(-c2ccoc2)ncn1	0%[2.29 µM]	-1%	-9%
Cc1ccc(-c2nc3cc(N)ccc3o2)cc1	2.5µM*	4µM*	4µM*
CCCCS(=O)(=O)c1nc(-c2ccc(Br)cc2)cc(-c2ccccc2)c1C#N	/	2µM*	?
Cc1ccc(-c2nc3cc(C)ccc3o2)cc1	0.4µM*	10µM*	?
COc1cc(Cl)c(NC(=O)c2cc(CN3CCCC3)on2)c(OC)c1	/	-11%	-17%
C/C(=C\CNc1ncnc2c1ncn2[C@@H]1O[C@@H](CO)[C@@H](O)[C@H]1O)CO	1%[11.4 µM]	/	/
N=c1n(CCN2CCCCC2)c2ccccc2n1CC(O)COc1ccc(Cl)cc1Cl (stereo not drawn)	/	22µM*	3.2µM*
Cc1ccccc1Nc1nn2c(=O)c3ccc(C(=O)NCc4cccs4)cc3nc2s1	/	-15%	-8%
Cc1ccc(C)c(N2CCN(CCCNC(=O)c3cnn(-c4ccc(F)cc4)c3C3CCN(C(=O)OC(C)(C)C)CC3)CC2)c1	/	?	25µM*
O=C(O)C[C@H](NC(=O)CP(=O)(O)O)C(=O)O.[NH-][C@@H]1CCCC[C@@H]1[NH-].[Pt]	-2%[11.4 µM]	2%[9.22 µM]	17%[9.22 µM]
O=C(NCCc1nc2ccccc2[nH]1)c1ccc(F)cc1	0%	10%	4%
c1coc(C2Nc3ccccc3-c3nc4ccccc4n32)c1 (stereo not drawn)	?	-29%	-23%
Cc1cccc(C#Cc2ccccc2)n1	13µM*	13µM*	?
CCc1ccc(NC(=O)CSc2ccc(-c3sc(-c4ccccc4)nc3C)nn2)cc1	/	0%	-18%

Screening data deposited in PubChem BioAssay by National Center for Advancing Translational Sciences (NCATS).
